Compound activity as filed in PubChem BioAssay.
NPC1 prom act: qHTS Assay for NPC1 Promoter Activators; Huh7 NPC1 promoter luciferase reporter, 24 h; Potency, µM (highest dose often 9.22 µM), most hits filed as activators; 320,000 compounds, 2.4% hits; AID 485313, 2010; further: nearly all actives have a fitted effect of over 60% in size
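Huh7 cells stably carrying NPC1 promoter–luciferase, plated in Opti-MEM with 10% FBS for 2 h, were exposed to compound in DMSO for 24 h at 37 °C; luciferase reagent was added for 10 min and luminescence read.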
ELG1 DNA repair: qHTS screen for small molecules that inhibit ELG1-dependent DNA repair in human embryonic kidney (HEK293T) cells expressing luciferase-tagged ELG1; HEK293T ELG1-luciferase reporter, luminescence, 16 h; DNA damage induced by 5-fluorouridine; Potency, µM (highest dose often 46.1 µM), usual class: inhibitors; 330,000 compounds, 2.3% hits; AID 504467, 2011; further: nearly all actives have a fitted effect of over 55% in size
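HEK293T cells expressing luciferase-tagged ELG1 (2,000/well) received 5-Fluorouridine plus compound or DMSO for 16 hr at 37 °C. Luciferase was read by ONE-Glo luminescence after 30 min at room temperature.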
FLuc modulator: qHTS profiling assay for firefly luciferase inhibitor/activator using purifed enzyme and Km concentrations of substrates (counterscreen for miR-21 project). AID 588342, 2011. 360,000 compounds, 6.9% hits. Potency, µM (top dose mostly 57.5 µM), usual class: inhibitors. purified FLuc, Km substrates, luminescence inhibition. Luciferin 4-monooxygenase (Photinus pyralis), P08659; further: nearly all actives have a fitted effect of over 55% in size
Target sequence (P08659 whole entry, looked up): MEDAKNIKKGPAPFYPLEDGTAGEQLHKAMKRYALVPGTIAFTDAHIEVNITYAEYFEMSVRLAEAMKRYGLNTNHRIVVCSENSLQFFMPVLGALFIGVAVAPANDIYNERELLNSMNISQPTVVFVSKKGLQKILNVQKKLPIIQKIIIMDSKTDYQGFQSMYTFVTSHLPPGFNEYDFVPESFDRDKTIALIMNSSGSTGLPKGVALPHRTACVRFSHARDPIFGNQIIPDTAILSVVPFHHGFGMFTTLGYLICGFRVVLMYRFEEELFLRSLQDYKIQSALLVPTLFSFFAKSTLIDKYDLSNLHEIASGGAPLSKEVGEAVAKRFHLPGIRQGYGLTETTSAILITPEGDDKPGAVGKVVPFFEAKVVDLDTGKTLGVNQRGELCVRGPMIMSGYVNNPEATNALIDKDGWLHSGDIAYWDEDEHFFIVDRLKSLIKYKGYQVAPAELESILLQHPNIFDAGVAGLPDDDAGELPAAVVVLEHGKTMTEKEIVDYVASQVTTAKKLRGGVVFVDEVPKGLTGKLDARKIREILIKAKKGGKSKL
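Purified P. pyralis luciferase (10nM final) with 10uM D-luciferin and 10uM ATP (Km levels) in 50mM Tris acetate pH 7.5, 10mM Mg acetate, 0.01% Tween-20, 0.05% BSA; qHTS 6-point titration, ~60 µM downward; luminescence read.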
SMN2 splice enh: qHTS Assay for Enhancers of SMN2 Splice Variant Expression. HEK293 SMN2-luciferase splicing reporter, luminescence, 30-36 h. Potency, µM (top dose mostly 46.1 µM), actives largely listed as activators. 210,000 compounds, 2.8% hits. AID 1458, 2008; further: nearly all actives have a fitted effect of over 55% in size
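qHTS luciferase splicing reporter: luminescence rises when SMN2 exon 7 is included in transfected HEK293 cells. Compound exposure lasted 30-36 h at 37C, with 4.5 mM final sodium butyrate as control, followed by a ONE-Glo read.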
Rab9 prom act: qHTS Assay for Rab9 Promoter Activators; Potency, µM (doses to about 9.22 µM), most hits filed as activators; 320,000 compounds, 2.8% hits; AID 485297, 2010; Huh7 Rab9 promoter-luciferase reporter, luminescence, 24 h; further: nearly all actives have a fitted effect of over 60% in size
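Promoter activation is measured as luciferase luminescence in Huh7 cells stably transfected with a Rab9 promoter–luciferase construct, following 24 h compound exposure at 37 °C and 10 min reagent incubation at ambient temperature.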
ELG1 genotox: qHTS screen for small molecules that induce genotoxicity in human embryonic kidney (HEK293T) cells expressing luciferase-tagged ELG1 | HEK293T ELG1-luciferase reporter, luminescence, 16 h | Potency, µM (series often up to 46 µM), hits mostly activators | 330,000 compounds, 1.3% hits | AID 504466, 2011; further: nearly all actives have a fitted effect of over 60% in size
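ELG1-luciferase HEK293T cells, 2,000/well; compound pinned in; 16 hr, 37 °C, 5% CO2; ONE-Glo, 30 min RT; luminescence on CCD imager.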
Large screens that a line does not name were inactive. Shown are actives, neighbours in structure and some others; about 9.4% of the full set was active somewhere. The call rests on the fitted dose curve; in most records, active means well fitted curve in the direction sought with a large enough effect; inconclusive means small, poorly fitted or top-dose-only effect, or another doubt; inactive means no such curve, though single readings can be large; an effect the other way counts as inactive or inconclusive.

CC1Cc2ccccc2N1C(=O)COc1ccc2c(c1)OCO2 (configuration not stated)	NPC1 prom act 3.2µM, ELG1 DNA repair inconclusive, FLuc modulator 17µM, SMN2 splice enh inconclusive, Rab9 prom act inconclusive, ELG1 genotox inconclusive
CC(=O)Nc1ccc(C(=O)Nc2cccc(S(=O)(=O)N(C)c3ccccc3)c2)cc1	ELG1 DNA repair inconclusive (no result: SMN2 splice enh)
Cc1ccccc1NC(=O)CSc1nnc(NC(=O)c2ccco2)s1	FLuc modulator 26.9µM (no result: SMN2 splice enh)
Cc1cc(C)nc(NC(=O)c2cccc(Br)c2)n1	none (no result: SMN2 splice enh)
CCCN1C(=O)c2cc(C(=O)NC3CCCCCC3)ccc2C1O (configuration not stated)	NPC1 prom act 2µM, ELG1 DNA repair inconclusive, FLuc modulator 13µM, SMN2 splice enh 10µM, Rab9 prom act 2.2µM, ELG1 genotox 9.2µM
COc1cc2c(-c3cccc(Cl)c3)nc3c(c(C)nn3-c3ccccc3)c2cc1OC	none (no result: NPC1 prom act, ELG1 DNA repair, Rab9 prom act, ELG1 genotox)
CN1CCC(NC(=O)c2cnn3c2NC(=C2CC2)C=C3C(F)F)CC1	none (no result: NPC1 prom act, ELG1 DNA repair, SMN2 splice enh, Rab9 prom act, ELG1 genotox)
CNS(=O)(=O)c1cc(-c2nnc(Nc3cc(C)ccc3C)c3ccccc23)ccc1C	none (no result: NPC1 prom act, ELG1 DNA repair, Rab9 prom act, ELG1 genotox)
CCOC(=O)C1CCN(c2nc3ccccc3nc2C(C#N)C(=O)NCCc2ccccc2)CC1 (configuration not stated)	NPC1 prom act inconclusive, ELG1 DNA repair inconclusive, FLuc modulator 19µM
Cn1ccc(C(=O)Nc2sc3c(c2C(N)=O)CCCCC3)n1	NPC1 prom act 1µM, ELG1 DNA repair inconclusive, FLuc modulator 0.6µM, Rab9 prom act 0.5µM, ELG1 genotox 0.46µM (no result: SMN2 splice enh)
COC(=O)c1ccc(NC(=O)CCS(=O)(=O)c2ccc(Br)cc2)cc1	none
CO/N=C1\CN(c2nc3c(cc2F)c(=O)c(C(=O)O)cn3C2CC2)CC1CN (configuration not stated)	none (no result: NPC1 prom act, ELG1 DNA repair, FLuc modulator, Rab9 prom act, ELG1 genotox)
COc1cc(/C=N/NC(=O)c2ccccn2)cc2c1OCO2	NPC1 prom act inconclusive, ELG1 DNA repair inconclusive, FLuc modulator 23.9µM, SMN2 splice enh 11.2µM, Rab9 prom act inconclusive, ELG1 genotox inconclusive
CN1CCN(Cc2nc3ccccc3c(=O)n2Cc2nc(-c3ccc4ccccc4c3)cs2)CC1	ELG1 DNA repair 13µM
CC(C)(C)c1ccc(C(=O)Nc2sc3c(c2C(=O)O)CCC3)cc1	ELG1 DNA repair 3.7µM, FLuc modulator 11µM (no result: SMN2 splice enh)
Cc1ccc(-n2nnnc2CNC(=O)c2ccccc2)cc1C	none (no result: NPC1 prom act, ELG1 DNA repair, SMN2 splice enh, Rab9 prom act, ELG1 genotox)
S=c1[nH]nc(CSCCOc2ccc(Cl)cc2Cl)o1	FLuc modulator 21.3µM (no result: SMN2 splice enh)
c1ccc2nc(-c3ccc(-n4ccnc4)cc3)ccc2c1	NPC1 prom act 1µM, ELG1 DNA repair inconclusive, FLuc modulator 3.4µM, Rab9 prom act 0.63µM, ELG1 genotox 2.6µM (no result: SMN2 splice enh)
Cc1c(C(=O)N2CCC(C(=O)Nc3ccc(F)cc3)CC2)sc2nc[nH]c(=O)c12	none (no result: NPC1 prom act, ELG1 DNA repair, SMN2 splice enh, Rab9 prom act, ELG1 genotox)
COc1ccc(/C=N/NC(=O)c2cc(-c3ccccc3)nc3ccccc23)c(OC)c1	ELG1 DNA repair 12µM, FLuc modulator 17µM (no result: SMN2 splice enh)
Cc1c(CCC(=O)O)c(=O)oc2cc3oc4c(c3cc12)CCCC4	ELG1 DNA repair inconclusive, FLuc modulator 6µM (no result: SMN2 splice enh)
c1ccc(Cc2cc(-c3ccccc3)on2)cc1	ELG1 DNA repair inconclusive, FLuc modulator 12µM, SMN2 splice enh inconclusive, Rab9 prom act inconclusive, ELG1 genotox inconclusive
Cc1ccccc1NC(=O)CSc1nc2ccccc2c(=O)n1C	ELG1 DNA repair 15µM (no result: SMN2 splice enh)
O=C(N/N=C\c1cn(-c2ccccc2)nc1-c1ccccc1)c1ccc(Br)o1	ELG1 DNA repair inconclusive, FLuc modulator inconclusive
COc1ccc(CNC(=O)CCn2c(=O)[nH]c3ccccc3c2=O)cc1	none
Cc1ccc(-n2nnc(-c3ccnc4ccccc34)n2)cc1	NPC1 prom act 3.2µM, ELG1 DNA repair inconclusive, FLuc modulator 1.9µM, Rab9 prom act 4.5µM, ELG1 genotox 13µM (no result: SMN2 splice enh)
CCC(=O)C1=C(c2cccc([N+](=O)[O-])c2)N(C(=O)CC)n2c(nnc2-c2ccccc2)S1	none (no result: NPC1 prom act, ELG1 DNA repair, SMN2 splice enh, Rab9 prom act, ELG1 genotox)
O=C(NCCc1ccccc1)c1ccc2c(c1)N(Cc1ccccc1)C(=O)c1ccccc1S2=O (configuration not stated)	none (no result: NPC1 prom act, ELG1 DNA repair, Rab9 prom act, ELG1 genotox)
CN(C)c1ccc(-c2nc3cc(N)ccc3o2)cc1	NPC1 prom act 0.32µM, ELG1 DNA repair inconclusive, FLuc modulator 0.19µM, Rab9 prom act 0.32µM, ELG1 genotox 0.52µM (no result: SMN2 splice enh)
Cc1nc(-c2cccc(F)c2)sc1CCNC(=O)Cc1ccc(F)cc1	none (no result: NPC1 prom act, ELG1 DNA repair, SMN2 splice enh, Rab9 prom act, ELG1 genotox)
Cc1ccc(NC2=C(CC(=O)O)C(c3ccc(F)cc3)N(c3ccc(C)cc3)C2=O)cc1 (configuration not stated)	FLuc modulator inconclusive (no result: NPC1 prom act, ELG1 DNA repair, Rab9 prom act, ELG1 genotox)
C/C(N)=C(/C#N)C(=O)CSc1nc2ccccc2c(=O)n1-c1ccc(C)c(Cl)c1	ELG1 DNA repair 6.51µM
C=CCn1c(SCc2c(C)noc2C)nc2sc3c(c2c1=O)CCCC3	ELG1 DNA repair 18µM (no result: SMN2 splice enh)
COc1ccc(-c2csc(NC(=O)c3c(C)noc3C)n2)cc1	ELG1 DNA repair inconclusive, FLuc modulator inconclusive (no result: SMN2 splice enh)
CCCCCC(=O)Nc1ccc(-c2csc(N)n2)cc1	FLuc modulator 17µM, Rab9 prom act inconclusive, ELG1 genotox inconclusive (no result: SMN2 splice enh)
COc1ccc(NC(=O)CSc2nc3ccccc3n2CC(=O)N(C)C2CCCCC2)cc1	none (no result: NPC1 prom act, ELG1 DNA repair, SMN2 splice enh, Rab9 prom act, ELG1 genotox)
CCS(=O)(=O)c1nnnn1-c1ccccc1S(C)(=O)=O	ELG1 DNA repair 15µM, SMN2 splice enh inconclusive
Cc1sc2ncn(CC(=O)N3CCN(c4ccccc4)CC3)c(=O)c2c1S(=O)(=O)N1CCC(C)CC1	none (no result: NPC1 prom act, ELG1 DNA repair, Rab9 prom act, ELG1 genotox)
CCOc1ccc(CNC(=O)C2CCN(C(=O)c3sccc3-n3cccc3)CC2)cc1	none (no result: NPC1 prom act, ELG1 DNA repair, Rab9 prom act, ELG1 genotox)
O=C(COc1ccccc1)Nc1nc2cc3c(cc2s1)OCCO3	ELG1 genotox inconclusive (no result: SMN2 splice enh)
O=C(NC(=S)Nc1ccc(Cl)cc1)c1ccccc1	NPC1 prom act inconclusive, ELG1 DNA repair inconclusive, FLuc modulator 11µM, Rab9 prom act inconclusive (no result: SMN2 splice enh)
